Compounds without any hit were thinned out: in the full panel of roughly 83,000, 20% have a hit.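 96-well plates, one dose, 48 hours. Percent growth reported; active if below 10.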 Values without a mark were called inactive. Calls of active or inactive are those of the source.

The experiment relates to MDA-MB-231 breast. Put plainly: NCI-60 one-dose screen, 48 h (100 = growth as untreated, 0 = no growth, -100 = all killed). The settings on record: 10 µM unless noted.
Take `O=C(Nc1cccc2ccccc12)c1cc2ccccc2cc1O`: the growth is -22.1% (active).
The value for `COc1cc2c(O)n(CCCN3CCOCC3)c3c4cnc5cccc(c(=O)c3c2cc1OC)c54` was 48.7%.
The figure for `C#CCNC(=O)CC[C@@H](C)[C@H]1CC[C@H]2[C@@H]3CC[C@@H]4CC(=O)CC[C@]4(C)[C@H]3CC[C@]12C` is -78% [100 µM] (active); for `COc1ccc(NC(=O)Nc2ccc(-c3cccnc3)cc2N2CCC(CO)CC2)cc1` it is 34.2%; for `CC1(C(=O)O)CCC(N)(C(=O)O)C1(C)C` (configuration not stated) it is 108%.
For the compound `COc1ncc(-c2ccc3nccc(C#CCCCCC(=O)NO)c3c2)cc1NS(=O)(=O)c1ccc(F)cc1F`, the growth is -11.8% (active).
The value for `O=C(O)CC1CCCCC1c1ccccc1` (configuration not stated) was 116%.
In the case of `CC(C)=CC/C=C(/C)[C@H]1CC[C@]2(C)[C@@H]1CC[C@@H]1[C@@]3(C)CCC(=O)NC(C)(C)[C@@H]3CC[C@]12C`, the growth was -35.9% [100 µM] (active).
The figure for `Cc1nc(Cl)c2c(n1)N(C)c1ccc(Cl)cc1C(C)C2` (configuration not stated) is 77.1%; for `Cc1ccc(N)c(O)c1` it is 81.7%.
The figure for `Nc1ccc(Cl)c([N+](=O)[O-])c1` is 107%.
The value for `O=[N+]([O-])c1cccc(N=NNc2cccc([N+](=O)[O-])c2)c1` was 78.8%.
`C=C(C)[C@@H]1CC[C@]2(C)[C@H](CC[C@@H]3[C@@H]([C@@](C)(O)CCC=C(C)C)CC[C@]32C)[C@@]1(C)CCC(=O)N1CCN(C)CC1`: the growth was -95.8% [100 µM] (active).
As to `Cn1cc(-c2noc(C(=O)c3cn(C)c4ncc(Br)cc34)n2)c2ccccc21`, the growth is 79.1%.
The value for `COc1cc(NCc2ccccc2O)c2ncccc2c1` was 91.3%.
The figure for `Cc1ccc(C2=C/C(=C/c3ccc(Br)cc3)C(=O)N2CCc2ccc(S(N)(=O)=O)cc2)cc1` is 90.4%.
The value for `Nc1nc(Nc2ccccc2)c2ncn(Cc3ccc4c(c3)OCO4)c2n1` was 44%; that for `O=C(CCCSc1nc(-c2ccccc2)cc(-c2ccccc2)n1)NO` was 19.8%; that for `FC(F)(F)c1ccc2c(c1)Sc1ccccc1N2` was 99.5%.
In the case of `O=C1NC(=O)C(Cc2ccccc2)(Cc2ccccc2)N1`, the growth is 98.4%.
The value for `C=C(C)[C@@H]1CC[C@]2(C(=O)N3CCN(C)CC3)CC[C@]3(C)[C@H](CC[C@@H]4[C@@]5(C)C/C(=C/c6ccncc6)[C@H](O)C(C)(C)[C@@H]5CC[C@]43C)[C@@H]12` was -48.5% [100 µM] (active).
On to `C[C@@H](NC(=O)[C@@H](CC(=O)N1CCC(N2CCCCC2)CC1)N1C(=O)[C@@H](N2C(=O)OC[C@@H]2c2ccccc2)[C@H]1/C=C/c1cccc(Cl)c1)c1ccccc1`, for which the growth was 33.2%.
The figure for `N#C/C(=C(/O)CCCO)c1nc2ccccc2c(=O)[nH]1` is 98.5%.
Regarding `Cn1cc(-c2nnc(-c3cn(C)c4ncc(Br)cc34)s2)c2cc(Br)ccc21`, the growth is 67.2%.
The value for `CC1(C)CC[C@]2(C(=O)OC(=O)[C@]34CCC(C)(C)C[C@@H]3C3=CC[C@@H]5[C@@]6(C)CCC(=O)C(C)(C)[C@@H]6CC[C@@]5(C)[C@]3(C)CC4)CC[C@]3(C)C(=CC[C@@H]4[C@@]5(C)CCC(=O)C(C)(C)[C@@H]5CC[C@]43C)[C@H]2C1` was 45.7% [100 µM].
The value for `Cn1cc(-c2noc(-c3cn(C)c4ncc(Br)cc34)n2)c2cc(Cl)ccc21` was 57.2%.
The value for `CCc1cccc(Cl)c1` was 112%; that for `c1cc2ccc3cc2cc1CNCCN1CCNCc2ccc4ccc(cc4c2)CNCCN(CCNC3)CCNCc2ccc3ccc(cc3c2)CNCC1` was -23.7% (active).
As to `COc1ccc(-c2cc(-c3ccccc3)nc(NCCNc3ccnc4cc(Cl)ccc34)n2)cc1`, the growth is -89.8% (active).
With `O=C(N/N=C\c1cc(Cl)ccc1O)N/N=C/c1cc(Cl)ccc1O`, the growth was 48.3%.
The value for `O=C1Nc2ccccc2/C1=C/C(=O)c1ccc(N2CCCCC2)cc1` was 82.1%.
The figure for `O=c1c2c3c(sc2n2cnnc2n1Cc1ccccc1)CCCC3` is 96.6%; for `Cn1c(=O)c(C#N)c(-c2ccco2)n2c(S(=O)(=O)Cc3ccccc3)nnc12` it is 126%; for `CCCCCn1sc(=O)n(Cc2ccc(CNC(=O)OCc3ccc4cccc(O)c4n3)cc2)c1=O` it is -62.5% (active).
The value for `O=C(N/N=C/c1ccc([N+](=O)[O-])cc1)c1ccc(Br)o1` was 113%.
`C=C(C)[C@@H]1CC[C@]2(COCCC#N)CC[C@]3(C)[C@H](CC[C@@H]4[C@@](C)(CCCNCCC#N)[C@H](C(=C)C)CC[C@]43C)[C@@H]12`: the growth was 13.9% [100 µM].
The value for `C=C(C)[C@@H]1CC[C@]2(C(=O)OC)CC[C@]3(C)[C@H](CC[C@@H]4[C@@]5(C)CC/C(=N\OCCC(=NCCC#N)NOCCC#N)C(C)(C)[C@@H]5CC[C@]43C)[C@@H]12` was 5.09% [100 µM] (active).

The values are drawn from PubChem BioAssay (NCI).
